Reference: PubChem BioAssay (Tox21)
Records with an inconclusive call do not appear. Where a call stands in place of a potency, no number is given. The source made the active and inactive calls. The call rests on the fitted dose curve.

Biological target: Acetylcholinesterase (Homo sapiens) (UniProt P22303)
Assay: Acetylcholinesterase (AChE) small molecule antagonists: colormetric cell-based qHTS assay (AID 1347395); further: nearly all actives have a fitted effect of over 30% in size
Conditions: SH-SY5Y cells AChE activity, colorimetric (Ellman); series mostly up to 115 µM
Procedure, shortened: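 SH-SY5Y cells; cpd 30 min 37 C; + DTNB/acetylthiocholine, 90 min 37 C; colorimetric thiocholine read; qHTS.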

Sequence of Acetylcholinesterase (Homo sapiens) (P22303 whole entry, looked up): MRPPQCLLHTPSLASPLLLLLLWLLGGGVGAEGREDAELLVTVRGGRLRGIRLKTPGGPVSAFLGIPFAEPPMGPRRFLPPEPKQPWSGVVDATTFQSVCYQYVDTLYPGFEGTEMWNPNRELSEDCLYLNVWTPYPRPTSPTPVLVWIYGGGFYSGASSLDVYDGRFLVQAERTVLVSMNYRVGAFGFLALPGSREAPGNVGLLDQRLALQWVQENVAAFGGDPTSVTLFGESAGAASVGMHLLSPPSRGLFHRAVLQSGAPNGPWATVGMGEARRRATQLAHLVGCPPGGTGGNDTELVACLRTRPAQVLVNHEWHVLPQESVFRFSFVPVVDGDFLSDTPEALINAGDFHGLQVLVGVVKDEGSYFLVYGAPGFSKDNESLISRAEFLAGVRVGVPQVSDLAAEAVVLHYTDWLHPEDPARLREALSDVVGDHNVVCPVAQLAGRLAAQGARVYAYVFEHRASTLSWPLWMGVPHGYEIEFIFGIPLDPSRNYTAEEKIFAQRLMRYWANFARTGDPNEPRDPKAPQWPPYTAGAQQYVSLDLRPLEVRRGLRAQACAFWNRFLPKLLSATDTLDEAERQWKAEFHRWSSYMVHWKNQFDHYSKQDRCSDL

SMILES	Potency
C#Cc1ccc(-c2ccccc2F)cc1	inactive
CC(=O)SCc1ccco1	inactive
C=CC(C)(O)CCC=C(C)C (stereo not drawn)	inactive
CCOC(/C=C(\C)CCC=C(C)C)OCC	inactive
CC(C)(C)OC(=O)c1cccc(N)c1	inactive
C/C=C/C(=O)OCC(C)C	inactive
NNc1nc(-c2ccccc2)cs1	inactive
CCS(=O)(=O)CCn1c([N+](=O)[O-])cnc1C	inactive
CC(C)(C)NC(N)=O	inactive
C[C@H]1C[C@H]2[C@@H]3CCC4=CC(=O)C=C[C@]4(C)[C@@]3(Cl)[C@@H](O)C[C@]2(C)[C@@]1(O)C(=O)CO	inactive
Oc1ccc(C2(c3ccc(O)c(C4CCCCC4)c3)CCCCC2)cc1C1CCCCC1	inactive
COc1ccccc1C=O	inactive
Nc1ccc(C(=O)Nc2ccccc2N)cc1	inactive
CC(=O)Oc1cccc2c1C(=O)c1c(OC(C)=O)cc(C(=O)O)cc1C2=O	inactive
CCCOc1ccccc1-c1nc2n[nH]nc2c(=O)[nH]1	inactive
CCOC(=O)C1=C[C@]2(CC)CCCN3CCc4c(n1c1ccccc41)[C@@H]32	inactive
CCCSSCCC	inactive
O=C(CCCl)NCc1ccccc1	inactive
C=C[C@H]1CN2CC[C@H]1C[C@H]2[C@H](O)c1ccnc2ccc(OC)cc12	inactive
Cc1ccccc1C(=O)N1CC/C(=N\OS(=O)(=O)O)c2ccc(Cl)cc21	inactive
CCCCCCCCCCCc1ccccc1	inactive
CC(c1cc(C(C)(C)C)cc(C(C)(C)C)c1O)c1cc(C(C)(C)C)cc(C(C)(C)C)c1O	inactive
CC(C)OC(=O)COc1ccc(Cl)cc1Cl	inactive
